Screens deposited in PubChem by National Center for Advancing Translational Sciences (NCATS).
CtBP-E1A blk = blocks the CtBP interaction with E1A. AID 651724. 340,000 tested, 0.49% active. activity change, % (test concentration not listed). AlphaScreen GST-E1A/His-CtBP binding, 1536-well; hits give low values; in the data active means activity change below about -65%; inconclusive means mostly about -30% to -63%
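In 5 uL wells, 23 nL compound meets equimolar GST-E1A and His-CtBP (5X stock 125 nM each) for 2 h, 37 °C. Beads (5X, 50 ug/mL) then 1 h, 37 °C, dark.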
TDP1 cell noCPT = qHTS for Inhibitors of human tyrosyl-DNA phosphodiesterase 1 (TDP1): qHTS in cells in absence of CPT | DT40 Tdp1-/- hTDP1 cells, no CPT, ATP luminescence, 48 h | 420,000 tested, 15% active | AID 686978, 2013 | Potency, µM (series often up to 46.2 µM), actives largely listed as inhibitors; further: nearly all actives have a fitted effect of over 55% in size
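Camptothecin absent (DMSO only). Human TDP1-complemented DT40 knockout cells, 400 cells/well, 37 °C for minimum 48 hr; ATP measured via CellTiter-Glo, 30 min dark incubation, luminescence.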
TDP1 cell CPT = growth inhibition of DT40 Tdp1-/-;hTDP1 cells with camptothecin (screen for TDP1 inhibitors) | chicken DT40 Tdp1-/-;hTDP1 cells + 20 nM CPT, ATP luminescence, 48 h | Potency, µM (series often up to 46.2 µM), usual class: inhibitors | 420,000 tested, 12% active; further: nearly all actives have a fitted effect of over 55% in size
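Chicken DT40 Tdp1-/- cells stably complemented with human TDP1 were seeded at 400 cells/well in medium containing 20 nM camptothecin, exposed to pin-transferred compounds, and grown at 37 °C for at least 48 hr. Viability was read as ATP luminescence.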
TDP1 inh = blocks human tyrosyl-DNA phosphodiesterase 1 | Potency, µM (top dose mostly 130 µM), actives largely listed as inhibitors | AID 485290 | 350,000 tested, 0.28% active | recombinant TDP1, AlphaScreen DNA substrate cleavage; further: nearly all actives have a fitted effect of over 40% in size
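Recombinant E. coli-expressed Tdp1 (1 nM) preincubated with compound 15 min at RT, then 5'-biotin/3'-phosphotyrosine-FITC DNA substrate (15 nM) added for 5 min. AlphaScreen beads (10 ug/ml) added, 10 min RT; tyrosine-FITC cleavage read as signal loss.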
IL-1B inflam inh = inflammasome signaling inhibition, IL-1 beta readout; THP-1 LPS/ATP IL-1B secretion, AlphaLISA, 16 h; hits give low values; activity change, % at 57.5 µM; 360,000 tested, 4.7% active; AID 743279; in the data active means activity change below about -50%; inconclusive means mostly about -30% to -49%
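THP-1 cells pretreated 1 hr with compounds (up to 57.5 uM final), then stimulated with LPS (250 ng/mL final) plus ATP (1.25 mM final); secreted IL-1B measured by AlphaLISA after 16 hr, decreased signal indicating inhibition.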
Six1-Eya2 blk = blocks human Six1 binding to Eya2 | Q15475+O00167 | AlphaScreen GST-Six1/His-Eya2 binding, biochemical; hits give low values | activity change, % (no concentration beside the values) | 360,000 tested, 0.56% active; in the data active means activity change below about -65%; inconclusive means mostly about -30% to -63%
Target sequence (O00167 whole entry, looked up): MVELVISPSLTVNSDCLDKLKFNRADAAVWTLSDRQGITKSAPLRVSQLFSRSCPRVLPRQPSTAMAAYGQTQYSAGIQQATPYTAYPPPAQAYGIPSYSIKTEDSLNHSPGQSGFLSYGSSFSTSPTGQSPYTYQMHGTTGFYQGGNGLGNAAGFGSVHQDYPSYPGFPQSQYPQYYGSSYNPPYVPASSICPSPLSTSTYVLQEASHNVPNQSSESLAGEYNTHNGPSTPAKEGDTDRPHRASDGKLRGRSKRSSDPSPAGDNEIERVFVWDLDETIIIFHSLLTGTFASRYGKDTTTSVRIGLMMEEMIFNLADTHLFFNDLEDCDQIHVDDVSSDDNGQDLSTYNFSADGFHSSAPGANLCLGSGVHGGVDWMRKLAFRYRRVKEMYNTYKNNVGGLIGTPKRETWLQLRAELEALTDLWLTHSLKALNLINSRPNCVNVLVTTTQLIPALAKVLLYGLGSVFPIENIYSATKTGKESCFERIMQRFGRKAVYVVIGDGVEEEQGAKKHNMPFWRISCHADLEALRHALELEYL
Target sequence (Q15475 whole entry, looked up): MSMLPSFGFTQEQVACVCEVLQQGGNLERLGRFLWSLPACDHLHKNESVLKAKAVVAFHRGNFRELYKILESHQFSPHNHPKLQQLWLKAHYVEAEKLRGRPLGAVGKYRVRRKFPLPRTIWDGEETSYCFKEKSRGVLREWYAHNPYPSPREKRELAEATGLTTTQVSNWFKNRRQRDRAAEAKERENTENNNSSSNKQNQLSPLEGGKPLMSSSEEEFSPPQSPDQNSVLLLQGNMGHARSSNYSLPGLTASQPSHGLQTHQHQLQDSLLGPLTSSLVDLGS
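Compounds are tested against tagged Six1 and Eya2 proteins bridged by glutathione donor and nickel acceptor beads; after a one-hour incubation at 37 °C without light, AlphaScreen emission is recorded.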
A number is an active result; – = inactive; ? = inconclusive; · = no result given; [ ] = dose if it differs, or a comment. Hits are enriched below; roughly 18% of the tested compounds scored in any of these assays. Unless noted, the call rests on the fitted dose curve; in most records, active means well fitted curve in the direction sought with a large enough effect; inconclusive means small, poorly fitted or top-dose-only effect, or another doubt; inactive means no such curve, though single readings can be large; an effect the other way counts as inactive or inconclusive.

SMILES	CtBP-E1A blk	TDP1 cell noCPT	TDP1 cell CPT	TDP1 inh	IL-1B inflam inh	Six1-Eya2 blk
COc1cc(NC(=O)c2cnc(N)s2)cc(C(=O)Nc2cccc(C(F)(F)F)c2)c1	–	18.4µM	?	–	–	–
CCOC(=O)c1sc2nc(C)nc(N3CCCCC3C)c2c1C (stereo not drawn)	–	?	?	–	–	–
N#C/C(=C\c1cc2ccccc2nc1N1CCCCC1)C(N)=O	–	?	?	–	?	–
Cc1cccc2c(C(=O)N3CCN(C(=O)c4ccco4)CC3)cc(-c3cccc(Br)c3)nc12	–	?	?	–	-71	–
CCOC(=O)C1CCCN(CC(=O)Nc2c(F)c(F)c(F)c(F)c2F)C1 (stereo not drawn)	–	–	–	–	–	–
Cc1ccc(NC(=S)NCCC(c2ccccc2)c2ccccc2)c(C)c1	–	16.4µM	23.1µM	–	–	–
CCOc1ccc(CCNC(=O)Cn2c(-c3cccs3)cc3cc(F)ccc32)cc1OCC	·	13µM	11.6µM	–	·	·
O=S(=O)(Nc1nc2ccccc2nc1N1CCN(CCO)CC1)c1cc(F)ccc1F	–	–	23.1µM	–	–	–
C=CC[C@H](CC(=O)N(CCO)Cc1ccccc1)C(=O)N[C@@H](COC(=O)[C@H](CC=C)CC(=O)OC(C)(C)C)Cc1c[nH]c2ccccc12	–	16µM	15µM	–	-62	–
COc1ccc(CNC(=O)c2[nH]c(C(F)(F)F)nc2-c2ccccc2)cc1OC	–	–	–	·	–	–
COc1ccc(-n2ncc(C(=O)Nc3ccc4c(c3)OCO4)c2C2CCN(C(=O)OC(C)(C)C)CC2)cc1	·	?	?	–	·	·
CC(=O)Nc1ccc(S(=O)(=O)NNC(=O)CCC(=O)Nc2cc(C)ccc2C)cc1	–	–	–	–	–	–
CCOc1ccc(NC(=S)N(CCN2CCOCC2)Cc2ccc3c(c2)CCCN3CC)cc1	–	?	?	–	–	?
Cc1cccc(CCNC(=O)c2c[nH]c3ccc(S(=O)(=O)Nc4ccccc4F)cc3c2=O)c1	·	?	12µM	?	·	·
CCOc1nnc(C)c2c(C)n(-c3ccc(Cl)cc3)nc12	–	–	?	–	–	–
C=CCn1c(Cc2csc(N)n2)nnc1SCc1ccc(C(=O)OC)cc1	–	–	–	–	–	–
CC(C)(C)c1ccc(-c2noc(CCC(=O)NCC3CCCO3)n2)cc1 (stereo not drawn)	–	?	20.6µM	–	–	–
C[C@H](NC(=O)c1nc[nH]c1C(=O)N(C)Cc1ccccc1)C(=O)OC(C)(C)C	–	?	–	–	–	–
CN(C)CCNC(=O)c1cc2c(s1)-c1ccccc1OC2	–	?	16µM	–	–	–
Cc1ccc(C)c(N2CCN(C(=O)c3ccc(CS(=O)(=O)c4ccccc4C)o3)CC2)c1	–	18.4µM	18.4µM	–	–	–
O=C(O)c1cccc2c1C(=O)c1ccc(N3CCCCC3)cc1S2(=O)=O	–	–	–	–	–	–
Cc1cc(C)c(NC(=O)C(=O)NCC(c2cccnc2)N2CCN(Cc3ccccc3)CC2)c(C)c1 (stereo not drawn)	·	5.8µM	11.6µM	–	·	·
C=C(C)c1cccc(C(C)(C)NC(=O)N(Cc2ccccc2)Cc2ccco2)c1	–	21µM	16µM	–	–	–
CC(=O)c1c(C)oc2ccc(N(C(=O)c3ccncc3)S(=O)(=O)c3ccc(F)cc3C)cc12	·	7.3µM	10µM	–	·	·
COc1ccc(-n2c(SCCNCCO)nc3sc4c(c3c2=O)CCCC4)cc1	?	?	?	–	-75	–
SMILES	CtBP-E1A blk	TDP1 cell noCPT	TDP1 cell CPT	TDP1 inh	IL-1B inflam inh	Six1-Eya2 blk
O=C(Nc1ccc(N2CCOCC2)cc1)C1CCCN(S(=O)(=O)c2ccccc2)C1 (stereo not drawn)	–	?	?	–	–	–
O=C1NC[C@H](c2ccccc2)OC(=O)[C@H](Cc2ccc(F)cc2)C/C=C\C[C@H]1CC(=O)N(CCO)Cc1ccccc1	–	8.2µM	10.3µM	–	-60.2	–
COc1ccc(C(=O)NCC(=O)OCC(=O)c2ccc(Cl)cc2)cc1OC	–	–	–	–	–	–
Clc1ccccc1-c1nc2ccccc2c2nc3ccccc3n12	–	13µM	?	–	–	–
Cc1ccc(NC(=O)C(=O)NCC(c2cccnc2)N2CCN(C)CC2)cc1F (stereo not drawn)	·	–	–	–	·	·
CCOc1ccc(C(=O)Nc2nncs2)cc1OCC	–	–	–	–	?	–
O=C(NCCCN1CCN(c2ccc(F)cc2)CC1)Nc1ccc(Cl)cc1	·	18µM	21µM	–[12.3 µM]	·	·
CCN(CC)CCNCc1cc(Cl)c(OCC(=O)Nc2ccccc2)c(OC)c1	–	23µM	?	–	–	–
CCN(CC)S(=O)(=O)c1ccc(Oc2ccccc2OC)cc1	–	?	18.4µM	–	–	–
CCc1ccc2nc3nc(C)cc(C)c3c(N)c2c1	–	11.2µM	?	–	-103.8	?
Cc1ccc(/C=c2\sc3nc(-c4cccnc4)nn3c2=O)cc1	–	29.1µM	?	–	–	–
COCCCNC(=O)Cn1cnc2sc(C)c(S(=O)(=O)N3CCN(c4ccccc4OC)CC3)c2c1=O	–	–	–	–	–	–
O=C(NCc1cccnc1)c1ccc(N2CCOCC2)c([N+](=O)[O-])c1	–	16.4µM	?	–	–	–
O=C(Nc1ccc(F)c(Cl)c1)C1CCCN(C2=NS(=O)(=O)c3ccccc32)C1 (stereo not drawn)	·	?	?	–	–	?
C/C=C(\C)CN1CCC(n2nccc2NC(=O)CCc2ccccc2)CC1	–	–	?	–	–	–
CCOc1ccc(S(=O)(=O)NC(C)(C)C)cc1-c1nc2c(C(C)(C)C)nn(C)c2c(=O)[nH]1	–	?	21µM	–	-98	–
CC(C)Cn1c(=O)c2sccc2n2c(CCCC(=O)NC3CCCCC3)nnc12	·	?	?	–	·	·
COc1ccccc1NC(=O)N1CCN(c2nnc(C)c3c(C)n(-c4ccc(Cl)cc4)nc23)CC1	·	–	–	–	·	·
COc1cc(C(=O)N2CC(C)OC(C)C2)c([N+](=O)[O-])cc1OC (stereo not drawn)	–	–	–	–	–	–
C[C@@H]1CCCCO[C@H](CN(C)S(=O)(=O)c2cccs2)[C@H](C)CN([C@@H](C)CO)C(=O)c2cc(NC(=O)NC3CCCCC3)ccc2O1	–	11.6µM	18.4µM	·	–	–
COc1ccccc1NS(=O)(=O)c1cc(NC(=O)C2CCC2)ccc1N1CCCCC1	–	?	?	·	–	–
CCN(C(=O)COC(=O)c1cc(-c2cccs2)nc2ccccc12)C1CCS(=O)(=O)C1 (stereo not drawn)	–	–	–	–	-54	–
CCCNC(=O)C(Cc1ccccc1)NC(=O)c1cccc([N+](=O)[O-])c1 (stereo not drawn)	–	–	–	–	–	–
Cc1c(C(=O)Nc2ccccc2)sc2nc(-c3ccccc3)cn12	–	?	18.4µM	–	?	–
CC(=O)c1sc(NC(=O)c2ccc3c(c2)OCO3)nc1C	–	–	–	–	–	–
